The results in this text go back to PubChem BioAssay (NCATS).

Records with an inconclusive call do not appear. A call without a number means that no potency is given here. Calls of active or inactive are those of the source. Calls come from the whole dose curve; as a rule, active = well fitted inhibition curve with a large enough effect; inconclusive = small, poorly fitted or top-dose-only effect; inactive = flat fitted curve, though single readings scatter.
Potency is the fitted concentration of half-maximal effect.

One test concerns ATS95. Kind of test: qHTS profiling for inhibitors of Plasmodium falciparum proliferation (AID 504749). Note: nearly all actives have a fitted effect of over 60% in size. The following applies: P. falciparum in erythrocytes, SYBR Green DNA, 72 h; series mostly up to 28.7 µM. Summed up: (§1)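 Readout was DNA-dye fluorescence from lysed cultures, ex 485/em 535 nm. Parasitized red cells had grown 72 h with compound; data scaled between 0.29 uM artemisinin and DMSO wells and corrected using vehicle-only plates.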
In general terms: In qHTS, concentration-response curves come from the screen itself.
`Cc1cc(C(C)(C)C)cc(C)c1CC1=NCCN1`: the Potency entry was “inactive”.
On to `OCCN1CCN(CCCN2c3ccccc3Sc3ccc(C(F)(F)F)cc32)CC1`, for which the Potency is 11.2 µM (active).
On the same count and under the same terms, next, `O=c1c(-c2ccc(O)cc2)coc2cc(O)cc(O)c12`: “inactive”; `CC[N+](CC)(CC)CCOc1cccc(OCC[N+](CC)(CC)CC)c1OCC[N+](CC)(CC)CC`: “inactive”; `CC(C)NCC(O)c1ccc(O)c(O)c1` (configuration not stated): “inactive”.
Turning to `CN(C)C(=N)N=C(N)N`, the Potency entry is “inactive”.
As to `CC[C@@]1(O)C(=O)OCc2c1cc1n(c2=O)Cc2cc3c(CN(C)C)c(O)ccc3nc2-1`, the Potency is 3.16 µM (active).
Consider `CC(C)NCC(O)COc1ccc(CCOCC2CC2)cc1` (configuration not stated), for which the Potency entry is “inactive”.
Take `COC(=O)Nc1nc2ccc(C(=O)c3cccs3)cc2[nH]1`: the Potency entry was “inactive”.
Turning to `Clc1ccc2nsnc2c1NC1=NCCN1`, the Potency entry was “inactive”.
For `CN1CCC(=C2c3ccccc3CC(=O)c3sccc32)CC1`, the Potency is 11.2 µM (active).
Still for that read-out and setting: in the case of `O=C(c1ccc(F)cc1)C1CCN(CCn2c(=O)[nH]c3ccccc3c2=O)CC1` it was “inactive”; in that of `Cc1cnc(C(=O)NCCc2ccc(S(=O)(=O)NC(=O)NC3CCCCC3)cc2)cn1`, “inactive”.
Turning to `Clc1ccc(C(c2ccccc2Cl)C(Cl)Cl)cc1` (configuration not stated), the Potency result was “inactive”.
Same read-out and setting: next, `C[C@](N)(Cc1ccc(O)c(O)c1)C(=O)O`: “inactive”; `CCC1(c2ccccc2)C(=O)NCNC1=O`: “inactive”; `COc1ccccc1OCCNCC(O)COc1cccc2[nH]c3ccccc3c12` (configuration not stated): 12.6 µM (active).
Still for that read-out and setting: next, `CCCCc1oc2ccccc2c1C(=O)c1cc(I)c(OCCN(CC)CC)c(I)c1`: 5.01 µM (active); `COc1ccc(CCN(C)CCCC(C#N)(c2ccc(OC)c(OC)c2)C(C)C)cc1OC` (configuration not stated): “inactive”.
Take `O=C1c2c(O)ccc(O)c2C(=O)c2c(NCCNCCO)ccc(NCCNCCO)c21`: the Potency was 2.24 µM (active).

The test system of the next test is C2A. The description is as above. Particulars: P. falciparum in erythrocytes, SYBR Green DNA, 72 h; series mostly up to 28.7 µM. In short, it runs like this:
as §1
As to `Cc1cc(C(C)(C)C)cc(C)c1CC1=NCCN1`, the Potency result is “inactive”.
The same measure, in the same setting: in the case of `OCCN1CCN(CCCN2c3ccccc3Sc3ccc(C(F)(F)F)cc32)CC1` it was 12.6 µM (active).
Take `O=c1c(-c2ccc(O)cc2)coc2cc(O)cc(O)c12`: the Potency entry was “inactive”.
`CC[N+](CC)(CC)CCOc1cccc(OCC[N+](CC)(CC)CC)c1OCC[N+](CC)(CC)CC`: the Potency entry was “inactive”.
The same measure, in the same setting: next, `CC(C)NCC(O)c1ccc(O)c(O)c1` (configuration not stated): “inactive”; `Nc1c2c(nc3ccccc13)CCCC2`: “inactive”.
For the molecule `CN(Cc1cnc2nc(N)nc(N)c2n1)c1ccc(C(=O)N[C@@H](CCC(=O)O)C(=O)O)cc1`, the Potency is 0.251 µM (active).
Consider `Cc1ccc(C(=O)Nc2ccc(S(=O)(=O)O)c3cc(S(=O)(=O)O)cc(S(=O)(=O)O)c23)cc1NC(=O)c1cccc(NC(=O)Nc2cccc(C(=O)Nc3cc(C(=O)Nc4ccc(S(=O)(=O)O)c5cc(S(=O)(=O)O)cc(S(=O)(=O)O)c45)ccc3C)c2)c1`, for which the Potency result is “inactive”.
As for `CN(C)C(=N)N=C(N)N`, the Potency entry is “inactive”.
Take `CN(C)CCCN1c2ccccc2CCc2ccc(Cl)cc21`: the Potency result was “inactive”.
Take `CC[C@@]1(O)C(=O)OCc2c1cc1n(c2=O)Cc2cc3c(CN(C)C)c(O)ccc3nc2-1`: the Potency was 8.91 µM (active).
Turning to `O=C(c1ccc(OCCN2CCCCC2)cc1)c1c(-c2ccc(O)cc2)sc2cc(O)ccc12`, the Potency is 10 µM (active).
Regarding `CC(C)NCC(O)COc1ccc(CCOCC2CC2)cc1` (configuration not stated), the Potency result was “inactive”.
The same measure, in the same setting: next, `Clc1ccc2nsnc2c1NC1=NCCN1`: “inactive”; `O=C(Nc1ccc([N+](=O)[O-])cc1Cl)c1cc(Cl)ccc1O`: “inactive”; `CC12CC3CC(C)(C1)CC(N)(C3)C2`: “inactive”.
With `O=C(c1ccc(F)cc1)C1CCN(CCn2c(=O)[nH]c3ccccc3c2=O)CC1`, the Potency entry is “inactive”.
In the case of `Cc1cnc(C(=O)NCCc2ccc(S(=O)(=O)NC(=O)NC3CCCCC3)cc2)cn1`, the Potency result is “inactive”.
On to `Clc1ccc2c(c1)C(N1CCNCC1)=Nc1ccccc1O2`, for which the Potency entry was “inactive”.
For `Clc1ccc(C(c2ccccc2Cl)C(Cl)Cl)cc1` (configuration not stated), the Potency result was “inactive”.
For `C[C@](N)(Cc1ccc(O)c(O)c1)C(=O)O`, the Potency entry was “inactive”.
Regarding `NCCc1cnc[nH]1`, the Potency entry was “inactive”.
As to `CNCCCC12CCC(c3ccccc31)c1ccccc12`, the Potency result is “inactive”.
In the case of `CN(C)CCC=C1c2ccccc2C=Cc2ccccc21`, the Potency result was “inactive”.
Regarding `CCC1(c2ccccc2)C(=O)NCNC1=O`, the Potency entry is “inactive”.
Consider `COc1ccccc1OCCNCC(O)COc1cccc2[nH]c3ccccc3c12` (configuration not stated), for which the Potency is 10 µM (active).
On to `CCCCc1oc2ccccc2c1C(=O)c1cc(I)c(OCCN(CC)CC)c(I)c1`, for which the Potency is 10 µM (active).
For the molecule `CC(COc1ccccc1)N(CCCl)Cc1ccccc1` (configuration not stated), the Potency result is “inactive”.
Consider `COc1ccc(CCN(C)CCCC(C#N)(c2ccc(OC)c(OC)c2)C(C)C)cc1OC` (configuration not stated), for which the Potency entry was “inactive”.
With `O=C1c2c(O)ccc(O)c2C(=O)c2c(NCCNCCO)ccc(NCCNCCO)c21`, the Potency was 3.16 µM (active).

The test system of the next test is CP185. The description is as above. The following applies: P. falciparum in erythrocytes, SYBR Green DNA, 72 h; series mostly up to 28.7 µM. Summed up:
as §1
Consider `Cc1cc(C(C)(C)C)cc(C)c1CC1=NCCN1`, for which the Potency entry is “inactive”.
On the same count and under the same terms, next, `OCCN1CCN(CCCN2c3ccccc3Sc3ccc(C(F)(F)F)cc32)CC1`: 11.2 µM (active); `O=c1c(-c2ccc(O)cc2)coc2cc(O)cc(O)c12`: “inactive”; `CC[N+](CC)(CC)CCOc1cccc(OCC[N+](CC)(CC)CC)c1OCC[N+](CC)(CC)CC`: “inactive”.
In the case of `CC(C)NCC(O)c1ccc(O)c(O)c1` (configuration not stated), the Potency result is “inactive”.
Same read-out and setting: next, `Cc1ccc(C(=O)Nc2ccc(S(=O)(=O)O)c3cc(S(=O)(=O)O)cc(S(=O)(=O)O)c23)cc1NC(=O)c1cccc(NC(=O)Nc2cccc(C(=O)Nc3cc(C(=O)Nc4ccc(S(=O)(=O)O)c5cc(S(=O)(=O)O)cc(S(=O)(=O)O)c45)ccc3C)c2)c1`: “inactive”; `CN(C)C(=N)N=C(N)N`: “inactive”.
With `Cc1ccc(-c2cc(C(F)(F)F)nn2-c2ccc(S(N)(=O)=O)cc2)cc1`, the Potency result was “inactive”.
`CN(C)CCCN1c2ccccc2CCc2ccc(Cl)cc21`: the Potency entry was “inactive”.
Still for that read-out and setting: next, `CC(C)NCC(O)COc1ccc(CCOCC2CC2)cc1` (configuration not stated): “inactive”.
`COC(=O)Nc1nc2ccc(C(=O)c3cccs3)cc2[nH]1`: the Potency entry is “inactive”.
`Clc1ccc2nsnc2c1NC1=NCCN1`: the Potency result was “inactive”.
The same measure, in the same setting: next, `O=C(Nc1ccc([N+](=O)[O-])cc1Cl)c1cc(Cl)ccc1O`: “inactive”; `CC12CC3CC(C)(C1)CC(N)(C3)C2`: “inactive”; `O=C(c1ccc(F)cc1)C1CCN(CCn2c(=O)[nH]c3ccccc3c2=O)CC1`: “inactive”.
`Cc1cnc(C(=O)NCCc2ccc(S(=O)(=O)NC(=O)NC3CCCCC3)cc2)cn1`: the Potency entry was “inactive”.
In the case of `Clc1ccc2c(c1)C(N1CCNCC1)=Nc1ccccc1O2`, the Potency result is “inactive”.
Turning to `Clc1ccc(C(c2ccccc2Cl)C(Cl)Cl)cc1` (configuration not stated), the Potency entry is “inactive”.
For the molecule `C[C@](N)(Cc1ccc(O)c(O)c1)C(=O)O`, the Potency result was “inactive”.
Turning to `NCCc1cnc[nH]1`, the Potency result is “inactive”.
Regarding `CNCCCC12CCC(c3ccccc31)c1ccccc12`, the Potency result was “inactive”.
As to `CN(C)CCC=C1c2ccccc2C=Cc2ccccc21`, the Potency entry was “inactive”.
On to `CCC1(c2ccccc2)C(=O)NCNC1=O`, for which the Potency entry is “inactive”.
Take `CCCCc1oc2ccccc2c1C(=O)c1cc(I)c(OCCN(CC)CC)c(I)c1`: the Potency is 8.91 µM (active).
`CC(COc1ccccc1)N(CCCl)Cc1ccccc1` (configuration not stated): the Potency result was “inactive”.
Consider `COc1ccc(CCN(C)CCCC(C#N)(c2ccc(OC)c(OC)c2)C(C)C)cc1OC` (configuration not stated), for which the Potency result was “inactive”.
Take `O=C1c2c(O)ccc(O)c2C(=O)c2c(NCCNCCO)ccc(NCCNCCO)c21`: the Potency is 3.16 µM (active).
